Bioassay records as filed in PubChem.
Shown are actives, neighbours in structure and some others; about 4.1% of the full set was active somewhere.
hcDAF-12 act = H. contortus DAF-12 activation, primary screen. HEK293 hcDAF-12 lit1-tk-luc reporter, luminescence; 0% DMSO, 100% Δ7-dafachronic acid. activation, % at 6.8 µM. actives 1.4% (n = 370,000). AID 652067;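 active = activation above the mean of all tested compounds plus 3 SD, cut at about 5.5% in these data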;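 note: 100% = response to 3 µM Δ7-dafachronic acid high control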
ssDAF12 agonist = activators of S. stercoralis DAF-12 nuclear receptor; HEK293 ssDAF-12/GRIP1 lit1-tk-luc reporter, luminescence; % of 3 µM dafachronic acid response; activation, % at 6.8 µM; actives 1% (n = 370,000); AID 652126;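 active = activation above the mean over all tested compounds plus 3 SD, cut at about 0.9% in these data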;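 note: 0% = DMSO-only wells and 100% = 3 µM delta7-dafachronic acid wells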
DAX1 inh-1 = inhibits human nuclear receptor DAX1. P51843. actives 0.99% (n = 340,000). HEK293 Gal4-DAX1 luciferase reporter, luminescence. inhibition, % at 6.75 µM;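 active = inhibition above the mean over all tested compounds plus 3 SD, cut at about 4.2% in these data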;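 note: 0% = DAX1-transfected cells with DMSO and 100% = empty-vector control cells with DMSO; inhibition shows as a rise in luminescence from relieved DAX1 repression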
Target sequence (P51843 207-470 limits assumed): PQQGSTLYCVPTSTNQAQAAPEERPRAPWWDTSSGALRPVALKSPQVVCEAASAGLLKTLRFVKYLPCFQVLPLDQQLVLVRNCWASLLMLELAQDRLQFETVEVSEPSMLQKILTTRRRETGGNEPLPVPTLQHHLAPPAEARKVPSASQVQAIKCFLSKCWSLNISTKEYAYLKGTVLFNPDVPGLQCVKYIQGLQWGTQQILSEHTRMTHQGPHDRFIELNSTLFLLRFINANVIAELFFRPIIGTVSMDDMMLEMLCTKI
hgDAF12 agonist = agonists of H. glycines DAF-12 nuclear receptor | AID 687014 | HEK293 GAL4-hgDAF12 UAS-luciferase reporter, agonist luminescence; normalized to butyrate control | activation, % at 6.8 µM | actives 1.8% (n = 370,000);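 active = activation above a cutoff set at the mean of all screened compounds plus 3 SD, cut at about 10% in these data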;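 note: 0% = DMSO wells and 100% = sodium butyrate wells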
DAX1 inh-2 = DAX1 (NR0B1) inhibition, primary screen. HEK293T StAR-luciferase reporter, SF-1/DAX-1 repression relief. inhibition, % at 6.8 µM. actives 1.1% (n = 370,000). AID 652010;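 active = inhibition above the mean over all tested compounds plus 3 SD, cut at about 3.6% in these data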;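 note: 0% = DAX-1 cells with DMSO and 100% = cells lacking DAX-1 with DMSO; higher inhibition means more luminescence from relief of DAX-1 repression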
LXR ag = counter-screen for hcDAF-12 agonists: agonists of human LXR-beta; shares compounds with hcDAF-12 act; HEK293 Gal4-LXR tk-luc reporter, luminescence, 24 h; normalized: DMSO 0%, positive control 100%; activation, % at 6.8 µM; 3,400 tested, under 10 active; AID 743027;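 active = mean percent activation of the reporter above a cutoff set as the average over tested compounds plus their standard deviation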
Target sequence (P55055 whole entry, looked up, the tested form may be a part): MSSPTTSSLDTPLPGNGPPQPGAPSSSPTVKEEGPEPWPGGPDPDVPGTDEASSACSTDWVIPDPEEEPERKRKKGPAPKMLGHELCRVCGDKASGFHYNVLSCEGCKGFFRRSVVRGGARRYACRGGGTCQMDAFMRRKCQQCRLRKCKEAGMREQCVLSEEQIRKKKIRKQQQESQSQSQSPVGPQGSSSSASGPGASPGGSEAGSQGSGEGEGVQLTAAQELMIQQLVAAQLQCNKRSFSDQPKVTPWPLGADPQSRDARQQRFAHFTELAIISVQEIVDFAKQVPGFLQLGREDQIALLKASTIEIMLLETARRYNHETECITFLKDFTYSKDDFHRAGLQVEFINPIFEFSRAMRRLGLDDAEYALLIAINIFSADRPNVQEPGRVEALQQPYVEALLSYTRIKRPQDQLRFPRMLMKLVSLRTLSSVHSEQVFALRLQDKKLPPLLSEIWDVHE
hcDAF12 ag = confirmation of H. contortus DAF-12 agonists; HEK293 hcDAF-12 lit1-tk-luc reporter, luminescence; % of Δ7-dafachronic acid response; shares compounds with hcDAF-12 act; actives 61% (n = 3,400); activation, % at 6.8 µM; AID 743032;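 active = mean activation across triplicate tests above the threshold derived from the earlier primary screen, cut at about 5.5% in these data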;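 note: 0% = DMSO only wells and 100% = 3 µM Δ7-dafachronic acid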
hgDAF12 ag = confirmation of H. glycines DAF-12 agonists | HEK293 GAL4-hgDAF12 luciferase reporter, agonist mode; percent of butyrate response | actives 80% (n = 3,300) | AID 743050 | shares compounds with hgDAF12 agonist | activation, % at 6.8 µM;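 active = mean activation over triplicate wells above the hit cutoff derived from the earlier primary screen, cut at about 11% in these data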;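 note: 0% = DMSO low control and 100% = 2 mM sodium butyrate high control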
LXR ag 2 = LXR-beta agonism as DAF-12 counter-screen; AID 743051; 3,300 tested, under 10 active; HEK293 Gal4-LXR luciferase reporter, 24 h; activation, % at 6.8 µM; shares compounds with hgDAF12 agonist;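 active = mean activation of the triplicate above a set limit carried over from the primary screen, none filed active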
Starred values were filed as active, the others as inactive.

Cn1c2ccccc2c2nnc(SCC(=O)Nc3cccc(O)c3)nc21 was read as hcDAF-12 act 0.8, ssDAF12 agonist 0.4, DAX1 inh-1 -3.1, hgDAF12 agonist 4.6 and DAX1 inh-2 -0.2.
For O=C(NCc1ccccc1Cl)O[C@H]1CC[C@@]23CCCN2C(=O)CCC[C@H]3C1 the results were hcDAF-12 act -0.3, ssDAF12 agonist -1.8 and hgDAF12 agonist -1.2.
`Cc1cccc(N2CCN(CC(O)COc3ccc(Cl)cc3)CC2)c1` (stereo unspecified) gave hcDAF-12 act -1.6, ssDAF12 agonist -0.9, DAX1 inh-1 1.4, hgDAF12 agonist -2.5 and DAX1 inh-2 0.0.
Screening N=c1n(N)c2ccccc2n1CC(=O)c1ccc(Br)cc1 returned hcDAF-12 act 8.1*, ssDAF12 agonist 0.6, DAX1 inh-1 3.5, hgDAF12 agonist 15.1*, DAX1 inh-2 2.5, LXR ag 0.6, hcDAF12 ag 5.3, hgDAF12 ag 13.5* and LXR ag 2 0.5.
For CCN(CC(=O)Nc1c(F)cccc1F)C(=O)CNC(=O)c1ccco1 the results were hcDAF-12 act 1.0, ssDAF12 agonist -0.5, DAX1 inh-1 0.4, hgDAF12 agonist -2.3 and DAX1 inh-2 2.0.
C[C@@H]1CCCN1c1ccc2c(c1)O[C@H]1CCN(C1)S2(=O)=O was read as hcDAF-12 act -2.5, ssDAF12 agonist -0.5, hgDAF12 agonist 2.5 and DAX1 inh-2 0.1.
O=C(Nc1ccc2c(c1)OCO2)c1ccc2c(c1)OCO2 was read as hcDAF-12 act 7.3*, ssDAF12 agonist 2.1*, DAX1 inh-1 -1.1, hgDAF12 agonist 14.0*, DAX1 inh-2 3.3, LXR ag 1.2, hcDAF12 ag 9.3*, hgDAF12 ag 15.2* and LXR ag 2 0.8.
Cc1ccc(-c2cc(-c3ccccc3[N+](=O)[O-])[nH]n2)c(O)c1 was read as hcDAF-12 act 9.9*, ssDAF12 agonist 2.3*, DAX1 inh-1 5.3*, hgDAF12 agonist 14.2*, DAX1 inh-2 3.4, LXR ag 1.0, hcDAF12 ag 9.6*, hgDAF12 ag 15.8* and LXR ag 2 0.7.
`COc1ccc(Cl)cc1C(=O)Nc1ccc2c(c1)OCCO2` gave hcDAF-12 act 8.6*, ssDAF12 agonist 3.0*, DAX1 inh-1 8.4*, hgDAF12 agonist 10.4, DAX1 inh-2 1.9, LXR ag 1.1 and hcDAF12 ag 11.7*.
Screening C[C@H]1[C@@H](c2ccccc2)OC(O)([C@H](Cc2ccccc2)NC(=O)OC(C)(C)C)CN1C (stereo partly specified) returned hcDAF-12 act -0.6, ssDAF12 agonist -1.6 and hgDAF12 agonist -0.8.
CCCCCOc1ccc(NS(C)(=O)=O)cc1 was read as hcDAF-12 act 8.0*, ssDAF12 agonist -0.1, DAX1 inh-1 1.5, hgDAF12 agonist 2.5, DAX1 inh-2 0.9, LXR ag 0.2 and hcDAF12 ag 3.9.
For CC(C)(C)c1ccc(/C=C/C(=O)Nc2nncs2)cc1 the results were hcDAF-12 act 7.4*, ssDAF12 agonist -0.3, DAX1 inh-1 3.4, hgDAF12 agonist 20.6*, DAX1 inh-2 2.8, LXR ag 1.3, hcDAF12 ag 6.8*, hgDAF12 ag 12.0* and LXR ag 2 0.8.
C(=N\Nc1nncc2ccccc12)/c1ccccc1 was read as hcDAF-12 act 7.7*, ssDAF12 agonist 0.3, DAX1 inh-1 3.1, hgDAF12 agonist 8.4, DAX1 inh-2 1.8, LXR ag 1.9 and hcDAF12 ag 13.6*.
Cc1ccc(-c2nc3ccc(C(=O)O)cc3nc2-c2ccc(C)cc2)cc1 was read as hcDAF-12 act -0.4, ssDAF12 agonist -1.4, DAX1 inh-1 4.2, hgDAF12 agonist -0.7 and DAX1 inh-2 -0.8.
`COc1nc(C)ccc1-c1noc(-c2cccs2)n1` gave hcDAF-12 act 8.4*, ssDAF12 agonist -0.1, hgDAF12 agonist 13.9*, DAX1 inh-2 2.6, LXR ag 1.2, hcDAF12 ag 6.2*, hgDAF12 ag 16.0* and LXR ag 2 0.9.
Screening Cc1nn(CC(=O)OCC(=O)Nc2cccc(S(N)(=O)=O)c2)c(C)c1[N+](=O)[O-] returned hcDAF-12 act 0.8, ssDAF12 agonist -0.7, DAX1 inh-1 0.5, hgDAF12 agonist 3.5 and DAX1 inh-2 -0.8.
Cn1c(NCc2c[nH]c3ccccc23)nc2ccccc21 was read as hcDAF-12 act 15.9*, ssDAF12 agonist 1.7*, DAX1 inh-1 1.7, hgDAF12 agonist 16.3*, DAX1 inh-2 2.1, LXR ag 1.1, hcDAF12 ag 14.9*, hgDAF12 ag 25.2* and LXR ag 2 0.6.
COc1cccc(-c2noc(-c3cccs3)n2)c1 was read as hcDAF-12 act 6.9*, ssDAF12 agonist 1.4*, DAX1 inh-1 1.7, hgDAF12 agonist 14.6*, DAX1 inh-2 4.0*, LXR ag 1.7, hcDAF12 ag 11.0*, hgDAF12 ag 20.6* and LXR ag 2 1.0.
CC(C)C[C@H](NC1(C(=O)NCCc2c[nH]c3ccccc23)CCN(C)CC1)C(=O)NCCCc1ccccc1 was read as hcDAF-12 act -0.6, ssDAF12 agonist -1.7 and hgDAF12 agonist 3.5.
For CN(C)c1ccc(/C=N/Nc2nc3ccccc3o2)cc1 the results were hcDAF-12 act 7.7*, ssDAF12 agonist 0.9, DAX1 inh-1 -1.1, hgDAF12 agonist 10.3, DAX1 inh-2 1.8, LXR ag 1.1 and hcDAF12 ag 5.4.
For O=C(Nc1ccc2[nH]c(=S)sc2c1)Nc1ccccc1F the results were hcDAF-12 act 7.4*, ssDAF12 agonist 1.7*, DAX1 inh-1 0.8, hgDAF12 agonist 14.7*, DAX1 inh-2 1.7, LXR ag 1.8, hcDAF12 ag 8.0*, hgDAF12 ag 20.0* and LXR ag 2 1.0.
COC(=O)[C@]12C[C@H](CC(=O)NCC3CCCCC3)C(=O)N(Cc3ccccc3)C1=C[C@H](COCc1ccccc1)O[C@@H]2C was read as hcDAF-12 act -2.1, ssDAF12 agonist -1.3, hgDAF12 agonist 2.9 and DAX1 inh-2 -0.3.
Screening O=C(c1cc(COc2ccc(F)cc2Cl)on1)N1C[C@H]2CC[C@H]1C2 returned hcDAF-12 act 0.9, ssDAF12 agonist -0.5, DAX1 inh-1 2.8, hgDAF12 agonist 5.5 and DAX1 inh-2 2.9.
